# Measurements taken from the supplement of paper PMC8728848.
# Shown is part of a subset that was picked to be rich in the strongest signals.
# B1: CD34 (Homo sapiens), P28906 (protein)
# chain: MGSSHHHHHHSSGLVPRGSHMSTSLATSPTKPYTSSSPILSDIKAEIKCSGIREVKLTQGICLEQNKTSSCAEFKKDRGEGLARVLCGEEQADADAGAQVCSLLLAQSEVRPQCLLLVLANRTEISSKLQLMKKHQSDLKKLGILDFTEQDVASHQSYSQKT
# What was measured:
# Test in all cases: glycan array binding signal (z-score within array); higher = stronger binding
# Conditions in all cases: glycan notation: IUPAC condensed, linker removed
# [1] = biological target: Fuc(a1-2)Gal(b1-4)Fuc(a1-3)]GlcNAc(b1-2)Man(a1-3)[Fuc(a1-2)Gal(b1-4)[Fuc(a1-3)]GlcNAc(b1-2)Man(a1-6)]Man(b1-4)GlcNAc(b1-4)GlcNAc
# How it was run: (§1)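 Glycan array data were curated from 3228 arrays in the Consortium for Functional Glycomics database and kept only where the protein sequence was available. Glycan names were converted to IUPAC-condensed notation, and columns mapping to the same glycan were averaged. The binding signal is a within-array Z-score, averaged across arrays of the same protein sequence at different concentrations or buffers and across linkers. Negative Z-scores can be read as non-binding.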
# Fuc(a1-2)Gal(b1-4)GlcNAc = biological target: Fuc(a1-2)Gal(b1-4)GlcNAc
# How it was run: as §1
# [2] = biological target: Fuc(a1-2)Gal(b1-4)[Fuc(a1-3)]GlcNAc(b1-2)[Fuc(a1-2)Gal(b1-4)[Fuc(a1-3)]GlcNAc(b1-4)]Man(a1-3)[Fuc(a1-2)Gal(b1-4)[Fuc(a1-3)]GlcNAc(b1-2)Man(a1-6)]Man(b1-4)GlcNAc(b1-4)GlcNAc
# How it was run: as §1
# Fuc(a1-2)Gal6S(b1-4)Glc = biological target: Fuc(a1-2)Gal6S(b1-4)Glc
# How it was run: as §1
# [3] = biological target: Fuc(a1-2)[GalNAc(a1-3)]Gal(b1-3)GlcNAc(b1-3)GalNAc
# How it was run: as §1
# [4] = biological target: Fuc(a1-2)[GalNAc(b1-3)]Gal
# How it was run: as §1
# [5] = biological target: Fuc(a1-3)[Gal(b1-4)]GlcNAc(b1-6)GalNAc
# How it was run: as §1
# Fuc(a1-4)GlcNAc = biological target: Fuc(a1-4)GlcNAc
# How it was run: as §1
# Gal(a1-2)Gal = biological target: Gal(a1-2)Gal
# How it was run: as §1
# Gal(a1-3)Gal = biological target: Gal(a1-3)Gal
# How it was run: as §1
# Gal(a1-3)Gal(b1-3)GlcNAc = biological target: Gal(a1-3)Gal(b1-3)GlcNAc
# How it was run: as §1
# [6] = biological target: Gal(a1-3)Gal(b1-3)GlcNAc(b1-2)Man
# How it was run: as §1
# [7] = biological target: Gal(a1-3)Gal(b1-4)GlcNAc(b1-2)Man
# How it was run: as §1
# [8] = biological target: Gal(a1-4)Gal(b1-4)GlcNAc(b1-3)Gal(b1-4)Glc
# How it was run: as §1
# Gal(b1-3)GalNAc(b1-3)Gal = biological target: Gal(b1-3)GalNAc(b1-3)Gal
# How it was run: as §1
# [9] = biological target: Gal(b1-3)GalNAc(b1-4)Gal(b1-4)Glc
# How it was run: as §1
# [10] = biological target: Gal(b1-3)GlcNAc(b1-3)Gal(b1-4)GlcNAc
# How it was run: as §1
# [11] = biological target: Gal(b1-4)GlcNAc(b1-2)Man(a1-3)[Gal(b1-4)GlcNAc(b1-2)Man(a1-6)][GlcNAc(b1-4)]Man(b1-4)GlcNAc(b1-4)[Fuc(a1-6)]GlcNAc
# How it was run: as §1
# [12] = biological target: Gal(b1-4)GlcNAc(b1-2)Man(a1-3)[Man(a1-6)]Man(b1-4)GlcNAc(b1-4)GlcNAc
# How it was run: as §1
# [13] = biological target: Gal(b1-4)GlcNAc(b1-3)Gal(b1-4)GlcNAc(b1-2)[Gal(b1-4)GlcNAc(b1-3)Gal(b1-4)GlcNAc(b1-6)]Man(a1-6)[Gal(b1-4)GlcNAc(b1-3)Gal(b1-4)GlcNAc(b1-2)Man(a1-3)]Man(b1-4)GlcNAc(b1-4)GlcNAc
# How it was run: as §1
# [14] = biological target: Gal(b1-4)GlcNAc(b1-3)Gal(b1-4)GlcNAc(b1-3)GalNAc
# How it was run: as §1
# Gal3S(b1-4)Glc = biological target: Gal3S(b1-4)Glc
# How it was run: as §1
# Gal6S(b1-4)Glc = biological target: Gal6S(b1-4)Glc
# How it was run: as §1
# GalNAc(b1-3)Gal = biological target: GalNAc(b1-3)Gal
# How it was run: as §1
# [15] = biological target: GalNAc(b1-3)Gal(a1-6)Gal(b1-4)Glc
# How it was run: as §1
# [16] = biological target: GalNAc3S(b1-4)[Fuc(a1-3)]GlcNAc
# How it was run: as §1
# Glc(b1-6)Glc = biological target: Glc(b1-6)Glc
# How it was run: as §1
# [17] = biological target: GlcA3S(b1-3)Gal(b1-4)GlcNAc(b1-3)Gal(b1-4)Glc
# How it was run: as §1
# [18] = biological target: GlcNAc(b1-2)[GlcNAc(b1-4)]Man(a1-3)[GlcNAc(b1-4)][GlcNAc(b1-2)Man(a1-6)]Man(b1-4)GlcNAc(b1-4)GlcNAc
# How it was run: as §1
# [19] = biological target: GlcNAc(b1-2)[GlcNAc(b1-6)]Man(a1-6)[GlcNAc(b1-4)][GlcNAc(b1-2)Man(a1-3)]Man(b1-4)GlcNAc(b1-4)GlcNAc
# How it was run: as §1
# [20] = biological target: GlcNAc(b1-3)Gal(b1-4)GlcNAc(b1-2)[GlcNAc(b1-3)Gal(b1-4)GlcNAc(b1-6)]Man(a1-6)[GlcNAc(b1-3)Gal(b1-4)GlcNAc(b1-2)Man(a1-3)]Man(b1-4)GlcNAc(b1-4)GlcNAc
# How it was run: as §1
# [21] = biological target: GlcNAc(b1-3)Gal(b1-4)GlcNAc(b1-3)Gal(b1-4)GlcNAc
# How it was run: as §1
# [22] = biological target: GlcNAc(b1-4)GlcNAc(b1-4)GlcNAc(b1-4)GlcNAc(b1-4)GlcNAc
# How it was run: as §1
# Kdn(a2-6)Gal(b1-4)GlcNAc = biological target: Kdn(a2-6)Gal(b1-4)GlcNAc
# How it was run: as §1
# [23] = biological target: Man(a1-2)Man(a1-3)[Man(a1-6)]Man(a1-6)[Man(a1-2)Man(a1-3)]Man(b1-4)GlcNAc(b1-4)GlcNAc
# How it was run: as §1
# MurNAc(b1-4)GlcNAc = biological target: MurNAc(b1-4)GlcNAc
# How it was run: as §1
# [24] = biological target: Neu5Ac(a2-3)Gal(b1-3)GalNAc(b1-4)[Neu5Ac(a2-3)]Gal(b1-4)Glc
# How it was run: as §1
# [25] = biological target: Neu5Ac(a2-3)Gal(b1-3)GlcNAc(b1-2)Man(a1-3)[Neu5Ac(a2-3)Gal(b1-3)GlcNAc(b1-2)Man(a1-6)]Man(b1-4)GlcNAc(b1-4)GlcNAc
# How it was run: as §1
# [26] = biological target: Neu5Ac(a2-3)Gal(b1-3)GlcNAc6S
# How it was run: as §1
# [27] = biological target: Neu5Ac(a2-3)Gal(b1-3)[Fuc(a1-4)]GlcNAc(b1-3)Gal(b1-3)[Fuc(a1-4)]GlcNAc
# How it was run: as §1
# [28] = biological target: Neu5Ac(a2-3)Gal(b1-3)[Fuc(a1-4)]GlcNAc(b1-3)Gal(b1-4)[Fuc(a1-3)]GlcNAc
# How it was run: as §1
# [29] = biological target: Neu5Ac(a2-3)Gal(b1-4)GlcNAc(b1-2)Man
# How it was run: as §1
# [30] = biological target: Neu5Ac(a2-3)Gal(b1-4)GlcNAc(b1-3)Gal(b1-3)GlcNAc
# How it was run: as §1
# [31] = biological target: Neu5Ac(a2-3)Gal(b1-4)GlcNAc6S
# How it was run: as §1
# [32] = biological target: Neu5Ac(a2-3)Gal(b1-4)[Fuc(a1-3)]GlcNAc
# How it was run: as §1
# [33] = biological target: Neu5Ac(a2-3)[Neu5Ac(a2-6)]GalNAc
# How it was run: as §1
# [34] = biological target: Neu5Ac(a2-6)Gal(b1-4)GlcNAc(b1-2)Man(a1-6)[Gal(b1-4)GlcNAc(b1-2)Man(a1-3)]Man(b1-4)GlcNAc(b1-4)GlcNAc
# How it was run: as §1
# [35] = biological target: Neu5Ac(a2-6)Gal(b1-4)GlcNAc(b1-3)Gal(b1-4)GlcNAc(b1-2)Man(a1-3)[Neu5Ac(a2-6)Gal(b1-4)GlcNAc(b1-3)Gal(b1-4)GlcNAc(b1-2)Man(a1-6)]GalNAc
# How it was run: as §1
# [36] = biological target: Neu5Ac(a2-6)Gal(b1-4)GlcNAc(b1-3)Gal(b1-4)GlcNAc(b1-3)GalNAc
# How it was run: as §1
# [37] = biological target: Neu5Ac(a2-6)GalNAc(b1-4)GlcNAc6S
# How it was run: as §1
# [38] = biological target: Neu5Ac(a2-8)Neu5Ac(a2-3)[Gal(b1-3)GalNAc(b1-4)]Gal(b1-4)Glc
# How it was run: as §1
# [39] = biological target: Neu5Gc(a2-3)Gal(b1-3)[Fuc(a1-4)]GlcNAc
# How it was run: as §1
# [40] = biological target: Neu5Gc(a2-3)Gal(b1-4)[Fuc(a1-3)]GlcNAc
# How it was run: as §1
# [41] = biological target: Neu5Gc(b2-6)Gal(b1-4)GlcNAc
# How it was run: as §1
binder,measurement,setting,value
B1,glycan array binding signal (z-score),[1],1.89
same,glycan array binding signal (z-score),Fuc(a1-2)Gal(b1-4)GlcNAc,0.713
same,glycan array binding signal (z-score),[2],1.72
same,glycan array binding signal (z-score),Fuc(a1-2)Gal6S(b1-4)Glc,0.088
same,glycan array binding signal (z-score),[3],1.77
same,glycan array binding signal (z-score),[4],-0.335
same,glycan array binding signal (z-score),[5],-0.245
same,glycan array binding signal (z-score),Fuc(a1-4)GlcNAc,0.624
same,glycan array binding signal (z-score),Gal(a1-2)Gal,-0.315
same,glycan array binding signal (z-score),Gal(a1-3)Gal,0.754
same,glycan array binding signal (z-score),Gal(a1-3)Gal(b1-3)GlcNAc,0.398
same,glycan array binding signal (z-score),[6],0.084
same,glycan array binding signal (z-score),[7],-1.01
same,glycan array binding signal (z-score),[8],-0.647
same,glycan array binding signal (z-score),Gal(b1-3)GalNAc(b1-3)Gal,-0.13
same,glycan array binding signal (z-score),[9],0.08
same,glycan array binding signal (z-score),[10],-0.549
same,glycan array binding signal (z-score),[11],-0.754
same,glycan array binding signal (z-score),[12],-0.73
same,glycan array binding signal (z-score),[13],2.58
same,glycan array binding signal (z-score),[14],1.97
same,glycan array binding signal (z-score),Gal3S(b1-4)Glc,1.83
same,glycan array binding signal (z-score),Gal6S(b1-4)Glc,-0.308
same,glycan array binding signal (z-score),GalNAc(b1-3)Gal,1.82
same,glycan array binding signal (z-score),[15],-1.07
same,glycan array binding signal (z-score),[16],0.211
same,glycan array binding signal (z-score),Glc(b1-6)Glc,-1.19
same,glycan array binding signal (z-score),[17],-0.551
same,glycan array binding signal (z-score),[18],-0.524
same,glycan array binding signal (z-score),[19],-0.731
same,glycan array binding signal (z-score),[20],-0.175
same,glycan array binding signal (z-score),[21],-0.666
same,glycan array binding signal (z-score),[22],0.087
same,glycan array binding signal (z-score),Kdn(a2-6)Gal(b1-4)GlcNAc,-0.352
same,glycan array binding signal (z-score),[23],-0.726
same,glycan array binding signal (z-score),MurNAc(b1-4)GlcNAc,1.79
same,glycan array binding signal (z-score),[24],2.63
same,glycan array binding signal (z-score),[25],2.09
same,glycan array binding signal (z-score),[26],0.142
same,glycan array binding signal (z-score),[27],1.31
same,glycan array binding signal (z-score),[28],-0.478
same,glycan array binding signal (z-score),[29],1.1
same,glycan array binding signal (z-score),[30],-0.171
same,glycan array binding signal (z-score),[31],-0.319
same,glycan array binding signal (z-score),[32],-0.826
same,glycan array binding signal (z-score),[33],-0.204
same,glycan array binding signal (z-score),[34],-0.644
same,glycan array binding signal (z-score),[35],0.167
same,glycan array binding signal (z-score),[36],0.803
same,glycan array binding signal (z-score),[37],0.66
same,glycan array binding signal (z-score),[38],-0.858
same,glycan array binding signal (z-score),[39],0.294
same,glycan array binding signal (z-score),[40],1.71
same,glycan array binding signal (z-score),[41],-0.479
